Sampled rows, rich in hits. Any-hit rate of the full collection: about 2.4%.
Prx2 Sm inh: Schistosoma mansoni Prx2 inhibition. Potency, µM. 65,000 tested, 0.07% active. AID 448. S. mansoni Prx2 activity coupled to TGR/GSH (TGR is thioredoxin glutathione reductase), NADPH fluorescence loss, qHTS
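Prx2 activity was followed as the loss of NADPH fluorescence (ex 365/em 450 nm), read every 30 sec for 8 min after H2O2 start. The enzyme mix (50 nM Prx2, 25 nM TGR, GSH, NADPH; pH 7.4 phosphate buffer) was incubated with compound for 15 min at room temperature first.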
AmpC inh det: blocks E. coli AmpC beta-lactamase in presence of detergent | P00811 | purified AmpC, nitrocefin hydrolysis with detergent | Potency, µM (titrated, usually from 28.7 µM), without a hit: at the highest dose activity change, negative = inhibition | 71,000 tested, 0.09% active | AID 584; active = well fitted curve in the direction sought with a large enough effect; inconclusive = small, poorly fitted or top-dose-only effect; also: % is scaled to controls: 0 for no effect and ±100 for the full control effect
Target sequence (P00811 whole entry, looked up): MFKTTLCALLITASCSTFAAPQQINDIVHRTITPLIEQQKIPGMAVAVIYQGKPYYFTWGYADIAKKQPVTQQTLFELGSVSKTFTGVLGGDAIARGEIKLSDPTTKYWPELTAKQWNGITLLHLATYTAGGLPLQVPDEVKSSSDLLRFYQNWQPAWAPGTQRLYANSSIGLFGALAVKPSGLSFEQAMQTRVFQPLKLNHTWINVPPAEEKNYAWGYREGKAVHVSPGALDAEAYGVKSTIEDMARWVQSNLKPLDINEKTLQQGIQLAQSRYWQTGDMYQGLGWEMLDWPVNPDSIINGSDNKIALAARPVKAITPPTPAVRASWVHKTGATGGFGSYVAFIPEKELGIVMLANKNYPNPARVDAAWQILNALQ
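E. coli AmpC (5.3 nM) in 20 mM phosphate pH 7.0 with 0.01% Triton X-100, preincubated 15 min RT with compound; nitrocefin (2 uL of 800 uM stock) hydrolysis followed by 480 nm absorbance every 20 s over 4 min.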
Anthrax LT inh: blocks cellular internalization of anthrax lethal toxin. Cells, anthrax lethal toxin internalization, FRET ratio (460/530). Potency, µM (titrated, usually from 40 µM), for the others: at the highest dose activity change, negative = inhibition, actives largely listed as inhibitors. 70,000 tested, 0.67% active. AID 912; also: % is scaled to controls: 0 for no effect and ±100 for the full control effect; nearly all actives have a fitted effect of over 50% in size
AmpC nodet inh: AmpC beta-lactamase inhibition, detergent-free assay; P00811; Potency, µM (top dose mostly 28.7 µM), without a hit: top-dose activity change, negative = inhibition; AmpC nitrocefin hydrolysis, absorbance 480 nm, no detergent; 71,000 tested, 1.8% active; also: % of control where 0% means no effect
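AmpC, 20 mM phosphate pH 7.0; 15 min cpd preinc, RT; start with nitrocefin (800 uM stock); A480 kinetic read, 20 s intervals, 4 min. No-enzyme wells = negative control.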
* = called active by the depositor; ? = inconclusive; nt = not tested or not shown; ! = not active in a repeat; [ ] = remark or other dose. Unless noted, calls follow the shape of the full dose curve. Potency is read from the fitted curve at half-maximal effect.

SMILES | Prx2 Sm inh | AmpC inh det | Anthrax LT inh | AmpC nodet inh
O=c1cc(-c2ccccc2O)oc2c(O)c(O)ccc12 | ? | -7% | ? | ?
COc1cccc(Cn2c(C3CC3)nc3ccc(NC(=O)c4ccco4)cc3c2=O)c1 | >57 | -5% | 13µM* | 45%
Fc1ccc(C2CC(c3ccccc3)Nc3ncnn32)cc1 (configuration not stated) | >57 | 14% | -11% | 4µM*[single pt active]
CN(C)c1ccc(NC(=O)c2ccc(COc3cccc(Cl)c3)o2)cc1 | >57 | 9% | 10µM* | 16%
COC(=O)C1=C(C)NC(C)=C(C(=O)OCCN(C)Cc2ccccc2)[C@@H]1c1cccc([N+](=O)[O-])c1 | >57 | -1% | ? | 67%
COCCCNCC(=O)Nc1ccc(OC(F)(F)F)cc1 | >57 | -6% | -28% | 3%
Cn1c(Cn2c(=O)sc3ccccc32)nnc1SCC(=O)N1CCCc2ccccc21 | >57 | 13% | -9% | 4µM*[single pt active]
CCc1ccccc1N1CSC2=C(C#N)C(c3ccccc3F)CC(=O)N2C1 (configuration not stated) | nt | 2% | -1% | 13µM*[single pt active]
Cn1cnc([N+](=O)[O-])c1Sc1nc(N)nc2c1ncn2[C@H]1C[C@H](O)[C@@H](CO)O1 | >57 | -2%[5.75 µM] | 7%[8 µM] | 2%[5.75 µM]
c1cc(CN2CCCCC2)cc(OCCCNc2nc3ccccc3s2)c1 | >57 | 0% | 25µM*! | 74%
O=C1OCCC1Sc1nnc(-c2ccco2)o1 (configuration not stated) | 6.5* | -1% | -6% | 2%
O=C(Nc1ccc(CN2CCOCC2)cc1)c1ccc(-c2ccc(Br)cc2)o1 | >57 | -6% | 13µM* | 120%
CCCCNC(=O)c1cn(C)c2ccc(S(=O)(=O)N3CCOCC3)cc2c1=O | >57 | -3% | 9% | 48%
CO[C@H]1COC(=O)CCC[C@H](C)[C@@H](OC)COC(=O)C/C=C\[C@@H]1C | nt | nt | -8%[0.32 µM] | nt
Cc1csc2nc(CSc3nncn3-c3ccccc3)c(Br)n12 | >57 | 11% | -11% | 0%
c1ccc(B2OC[C@@H]3OB(c4ccccc4)O[C@H]([C@@H]4COB(c5ccccc5)O4)[C@@H]3O2)cc1 | >57 | 1.6µM* | 5%[8 µM] | -44%[5.75 µM]
O=C1C[C@H]2OCCC=C3CN4CC[C@@]56c7ccccc7N1[C@@H]5[C@H]2[C@H]3C[C@@H]46 | >57 | 3% | ? | -9%
CC1(C)C(=O)NC2=C1C(=O)C(=O)c1ccccc12 | >57 | -4% | ? | 1%
CCOC(=O)N1CCN(C(=O)c2sc3nc(-c4ccc(F)cc4)cn3c2C)CC1 | >57 | -4% | 0% | 119%
O=c1oc2ccccc2n1CCn1c2ccccc2c2nc3ccccc3nc21 | >57 | -3% | 9% | -4%
O=C(CCCn1c(=O)c2sccc2n(Cc2cc(=O)n3ccccc3n2)c1=O)NCc1ccco1 | >57 | 18% | -5% | 4µM*[single pt active]
CCC(=O)N1CCN(c2ccc(NC(=O)c3cc4ccccc4o3)cc2Cl)CC1 | >57 | -5% | 10µM* | 109%
CCOc1ccc(Cn2nnc(C(=O)Nc3cc(C)cc(C)c3)c2N)cc1 | >57 | 9% | ? | 4µM*[single pt active]
CCCCOC(=O)C1[C@H]2C(=O)N(CCc3ccccc3)C[C@]23C=C[C@H]1O3 (some centres not stated) | >57 | -1% | 12% | 17%
OC[C@@H]1O[C@@H](n2cnc3cncnc32)[C@@H](O)[C@H]1O | >57 | -4% | -1% | 3%
SMILES | Prx2 Sm inh | AmpC inh det | Anthrax LT inh | AmpC nodet inh
Cc1c(Cl)cccc1NC(=O)CN1C(=O)CSc2ncccc21 | >57 | 11% | ? | 3.2µM*[single pt active]
O=C(c1cccc(F)c1)N1CCC[C@@]2(CCN(C(c3ccccc3)c3ccccc3)C2)C1 | >57 | 15% | 11% | -5%
O=C(c1csnn1)N1CCC2(CCN(Cc3cc(C(F)(F)F)cc(C(F)(F)F)c3)CC2)CC1 | >57 | 0% | -2% | -5%
CCOC(=O)C(C)Sc1nnc(Cc2cc(=O)[nH]c(=O)[nH]2)n1-c1cccc(OC)c1 (configuration not stated) | >57 | 10% | 3% | 4µM*[single pt active]
O=C(Nc1cccc(F)c1)N1CC2(CCN(C(=O)c3cccc(F)c3)CC2)C1 | >57 | -1% | -2% | 32%
COc1ccc2[nH]cc(CCNc3ncncc3-c3cccnc3)c2c1 | >57 | 6% | -3% | 10%
COC(=O)c1ccc(C(NC(=O)OCc2ccccc2)/C(F)=C/[C@@H](C)C(=O)NCCc2c[nH]c3ccc(OC)cc23)cc1 (some centres not stated) | nt | 13% | 16% | -3%
CC1=C(C(=O)OCc2ccccc2)C(c2cccnc2)n2ncnc2N1 (configuration not stated) | >57 | -2% | 2% | 6%
CCOC(=O)c1c(NC(=O)CSc2nnc(-c3ccccc3)n2CC)sc(C(C)=O)c1C | nt | -2% | -10% | 60%
CN(C)c1ccc(C(=O)OCC(=O)Nc2ccc(S(N)(=O)=O)cc2)cc1 | >57 | -2% | 9% | 16µM*[single pt active]
CN1CCN(c2ncc3nc(-c4cc(F)cc(F)c4)c(=O)n(CCc4ccccc4)c3n2)CC1 | >57 | -2% | ? | 90%
O=C(CSc1nnc(-c2cc3ccccc3cc2O)n1Cc1ccco1)c1ccc(F)cc1 | >57 | 22% | ? | 10µM*
COc1ccccc1NC(=O)Cn1c(=O)n2nc(C)nc2c2ccccc21 | >57 | 7% | -3% | 26%
COc1cccc2cc(C(=O)n3ccc(C)n3)c(=O)oc12 | >57 | 10µM* | -9% | 10µM*
Cn1cccc1C(=O)NC(=O)COC(=O)c1ccccc1Sc1ccccc1C#N | >57 | 0% | ? | 4µM*
COc1ccc(Oc2ncc3nc(-c4cc(F)cc(F)c4)c(=O)n(C[C@H]4CCCO4)c3n2)cc1 | >57 | 4% | ? | 34%
N#Cc1c(N)oc(-c2ccc3c(c2)OCO3)c1-c1ccc2c(c1)OCO2 | >57 | -2% | 5% | 10µM*
COc1ccccc1NC(=O)CSc1nnc(Cn2c(=O)sc3ccccc32)n1C | >57 | 9% | -8% | 4µM*[single pt active]
CC(C)CCn1c(SCC#N)nc2c(sc3ccccc32)c1=O | >57 | 4% | 9% | -3%
Cc1ccc(C)c(-n2c(Cc3cc(=O)[nH]c(=O)[nH]3)nnc2SC(C)C)c1 | >57 | 13% | -5% | 4µM*[single pt active]
O=C1c2ccccc2C(O)N1c1cccnc1 (configuration not stated) | >57 | 14% | -7% | 4µM*[single pt active]
N#CC(=C(/N)Sc1ccccc1N)/C(C#N)=C(/N)Sc1ccccc1N | >57 | -5% | ? | ?
CC(C)(C)c1ccc(/C=C/C(=O)Nc2ccc3c(c2)OCCO3)cc1 | nt | nt | 4µM* | nt
CCNc1sc(C(=O)c2cccs2)c(N)c1-c1nc2ccccc2s1 | >57 | 9% | ? | 0.02µM*
CCn1c(SCC#N)nc2c(c1=O)C1(CCCC1)Cc1ccccc1-2 | >57 | 18% | 10µM* | 8%
O=C(c1ccccc1)c1cn(CC(=O)N2CCCC2)c2ccccc12 | >57 | 16% | 10% | 4µM*[single pt active]
COc1ccc(NS(=O)(=O)c2ccc3oc(Nc4ccc5c(c4)OCCO5)nc3c2)cc1 | >57 | 13% | 13µM* | 3.2µM*
COC(=O)C1CCN(C(c2cc(OC)c(OC)c(OC)c2)c2sc3nc(C)nn3c2O)CC1 (configuration not stated) | >57 | 9% | -4% | 10%
CCC(C)Sc1nnc(Cc2cc(=O)[nH]c(=O)[nH]2)n1-c1ccc(OC)cc1 (configuration not stated) | >57 | 13% | -12% | 3.2µM*[single pt active]
O[C@@H](C1=C/C(=C\c2ccncc2)c2ccccc21)c1ccncc1 | >57 | -4%[5.75 µM] | -9%[8 µM] | 15%[5.75 µM]

Source: PubChem BioAssay
